Molecules are shown by their SMILES. Results filed as inconclusive are left out. Where a call stands in place of a potency, no number is given. Activity calls are given as the source filed them. Calls follow the shape of the dose curve; as a rule, active = well fitted curve in the direction sought with a large enough effect; inconclusive = small, poorly fitted or top-dose-only effect, or another doubt; inactive = no such curve, though single readings can be large; an effect the other way counts as inactive or inconclusive.

These results are taken from PubChem BioAssay (NCATS).

Assay [1] has as its target Aldehyde dehydrogenase, mitochondrial (Homo sapiens) (UniProt P05091). As to the kind of experiment: qHTS for Inhibitors of the Aldehyde Dehydrogenase Family (ALDH2) Primary screen (AID 2061308). Also: nearly all actives have a fitted effect of over 55% in size.
Assay [2] deals with Retinaldehyde dehydrogenase 3 (Homo sapiens) (UniProt P47895). The assay can be described thus: qHTS for Inhibitors of the Aldehyde Dehydrogenase Family (ALDH1A3) Primary screen (AID 2061315). In general terms: In qHTS, concentration-response curves come from the screen itself.

For `CCCn1c(-c2ccc(F)cc2)nc2c(N3CCCN(Cc4ccccc4)CC3)nc(C)nc21`, the Potency entry in assay [1] and in assay [2] was “inactive” each time.

Regarding `O=C1CCc2cc(S(=O)(=O)Nc3ccccc3Cl)ccc2N1`, the Potency result in assay [1] and in assay [2] was “inactive” throughout.

In the case of `O=C1CCCC2=C1C1(CCCC1)N=C(Nc1nc3ccccc3o1)N2`, the Potency result in assay [1] and in assay [2] was “inactive” throughout.

Consider `CCOc1ccc(CCNC(=O)c2ccnn2Cc2cccc(C)c2)cc1OCC`, for which the Potency entry in assay [1] and in assay [2] was “inactive” in each case.

For the molecule `O=C(Cn1nc(-c2ccc(C(F)(F)F)cc2)ccc1=O)NCCc1ccccc1`, the Potency result in assay [1] and in assay [2] was “inactive” each time.

As to `C=C1C(=O)OC2C1CCC1(C)C(O)CC=C(C)C21` (stereo not given), the Potency result in assay [1] and in assay [2] was “inactive” in each case.

`COc1ccc2nc(-c3ccc(Cl)cc3)sc2c1`: the Potency result in assay [1] and in assay [2] was “inactive” throughout.

Take `CC(C)Oc1ccc(-c2ccc(=O)n(CC(=O)NCCc3ccccc3)n2)cc1`: the Potency entry in assay [1] and in assay [2] was “inactive” in each case.

Turning to `C=C1C(=O)O[C@@H]2C[C@H](C)[C@@H]3CC(=O)C(C)=C3C[C@H]12`, the Potency result in assay [1] and in assay [2] was “inactive” throughout.

As for `Oc1cccc2cc(Nc3ccccc3)cnc12`, the Potency result in assay [1] and in assay [2] was “inactive” each time.

Regarding `CC(C)(O)/C=C/C(=O)[C@](C)(O)[C@H]1[C@H](O)C[C@@]2(C)[C@@H]3CC=C4[C@@H](C[C@H](O[C@@H]5O[C@H](CO)[C@@H](O)[C@H](O)[C@H]5O)C(=O)C4(C)C)[C@]3(C)C(=O)C[C@]12C`, the Potency entry in assay [1] and in assay [2] was “inactive” in each case.

Take `COc1ccccc1NC(=O)c1cc(-c2ccc(C)c(C)c2)nc2ccccc12`: the Potency result in assay [1] and in assay [2] was “inactive” each time.

Take `C[C@@H]1O[C@@H](O[C@H]2[C@H](O[C@H]3CC[C@@]4(C)C(CC[C@]5(C)C4C=C[C@]46OC[C@@]7(CCC(C)(C)C[C@H]74)[C@@H](O)C[C@]65C)[C@]3(C)CO)O[C@H](CO)[C@@H](O)[C@@H]2O[C@@H]2O[C@H](CO)[C@@H](O[C@@H]3O[C@@H](C)[C@H](O)[C@@H](O)[C@H]3O)[C@H](O)[C@H]2O)[C@H](O)[C@H](O)[C@H]1O` (stereo not given in full): the Potency result in assay [1] and in assay [2] was “inactive” in each case.

As for `O=S(=O)(NCC1CC1)c1ccc(Nc2nccc(N3CCCc4cc(O)ccc43)n2)cc1`, the Potency entry in assay [1] and in assay [2] was “inactive” throughout.

Regarding `O=C(Nc1cccc(-c2nn3c(=O)cc(N4CCNCC4)nc3s2)c1)C1CCNCC1`, the Potency entry in assay [1] and in assay [2] was “inactive” in each case.

For the molecule `N[C@@H](Cc1ccc(O[S+](=O)([O-])c2cccc3cccnc23)cc1)C(=O)N1CCN(c2ccccc2)CC1`, the Potency result in assay [1] and in assay [2] was “inactive” throughout.

For the molecule `COc1ccc(CN2C(=O)c3ccccc3NC2c2ccc(OC)c(COc3c(C)cc(NC(C)=O)cc3C)c2)cc1` (stereo not given), the Potency entry in assay [1] and in assay [2] was “inactive” throughout.

As to `Cc1nc(Nc2ccccc2)c2nc(-c3ccccc3)n(CCN3CCOCC3)c2n1`, the Potency entry in assay [1] and in assay [2] was “inactive” throughout.

For `COc1cc(OC)c2c(c1)OC(=O)CC2c1ccc2c(c1)OCO2` (stereo not given), the Potency result in assay [1] and in assay [2] was “inactive” throughout.

As for `CCCn1c(-c2ccc(F)cc2)nc2c(NC(C)CCCN(CC)CC)nc(C)nc21` (stereo not given), the Potency entry in assay [1] and in assay [2] was “inactive” each time.

`Cn1c2ccsc2c2ncn(Cc3ccc(F)cc3)c(=O)c21`: the Potency result in assay [1] and in assay [2] was “inactive” each time.

Consider `COc1cc(-c2ccc3ncnc(NCC4CCCO4)c3c2)cc(OC)c1OC` (stereo not given), for which the Potency entry in assay [1] and in assay [2] was “inactive” each time.

With `Cc1ccc(NS(=O)(=O)c2ccccc2C(=O)Nc2nc(-c3ccccc3)cs2)cc1`, the Potency entry in assay [1] and in assay [2] was “inactive” in each case.

With `N#Cc1nc(Nc2cc(F)cc(F)c2)c2ncn(CCCN3CCCC3)c2n1`, the Potency entry in assay [1] and in assay [2] was “inactive” in each case.

Regarding `O=C(Nc1ccc(S(=O)(=O)Nc2nccs2)cc1)c1cccc2ccccc12`, the Potency result in assay [1] and in assay [2] was “inactive” throughout.

Consider `Cc1cnc(-c2ccccc2OC(C)C)nc1NCc1ccc(-n2ccnn2)cc1`, for which the Potency result in assay [1] and in assay [2] was “inactive” each time.

With `Cn1nnnc1Sc1ncnc2scc(-c3cccc4c3sc3ccccc34)c12`, the Potency entry in assay [1] and in assay [2] was “inactive” throughout.

With `COc1ccccc1-n1cnc2cc(C(=O)N3CCCCC3)ccc21`, the Potency entry in assay [1] and in assay [2] was “inactive” each time.

As for `O=C1CCc2cc(S(=O)(=O)Nc3cccc4ccccc34)ccc2N1`, the Potency result in assay [1] and in assay [2] was “inactive” in each case.

With `FC(F)(F)c1ccccc1-c1nc(NCc2ccc(-c3ccc4c(c3)OCO4)cc2)c2ccccc2n1`, the Potency result in assay [1] and in assay [2] was “inactive” throughout.

Turning to `Cc1cc(C)nc(NC(=S)N2CCN(c3ncnc4sccc34)CC2)c1`, the Potency entry in assay [1] and in assay [2] was “inactive” throughout.

`Fc1cc(Nc2nc(-c3ccncc3)nc3ccccc23)ccc1-c1ccncc1`: the Potency result in assay [1] and in assay [2] was “inactive” in each case.

For `Cc1nc(C)c2c(n1)N(Cc1ccc(-c3ccccc3-c3nn[nH]n3)cc1)C(=O)CC2`, the Potency entry in assay [1] and in assay [2] was “inactive” each time.

`Cc1ccc(-c2nn3c(C)nnc3s2)cc1NC(=O)c1ccc(-c2cccc(Cl)c2)o1`: the Potency entry in assay [1] and in assay [2] was “inactive” in each case.

Regarding `COc1ccccc1-c1nnc2n1N=C(c1ccc(OC(F)F)c(OCC3CC3)c1)CS2`, the Potency result in assay [1] and in assay [2] was “inactive” in each case.

Turning to `CN(C)c1cccc(-c2nc(N3CCC(C(N)=O)CC3)ncc2F)c1`, the Potency result in assay [1] and in assay [2] was “inactive” in each case.

`COc1cccc(-c2ccc3ncnc(NCc4cccnc4)c3c2)c1`: the Potency entry in assay [1] and in assay [2] was “inactive” throughout.

`O=C(Nc1ccc(Cl)cc1)Nc1cccc(-c2cccc(N3CCCC3)n2)c1`: the Potency entry in assay [1] and in assay [2] was “inactive” throughout.

Take `CC(C)CC(O)C(=O)Nc1cc(C(F)(F)F)ccc1Cl` (stereo not given): the Potency result in assay [1] and in assay [2] was “inactive” throughout.

In the case of `N#Cc1cccc(-c2csc(N3CCC(C(N)=O)CC3)n2)c1`, the Potency result in assay [1] and in assay [2] was “inactive” in each case.
